Test results: PubChem BioAssay AID1508600 (Functional Genomics Laboratory (NCATS/FGL), 2020)
Out of some 53,000 sequences screened, about 3,700 (7%) were called active.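 The calls were made as follows: active = gene knockdowns whose robust z-score for IL-1 alpha signal is at least 2 or at most -2, so actives lie on both sides; inactive = the rest.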 Many of the other results were omitted from the sample, so actives are more common in it than they were.

Assay: Components of the Cytosolic LPS Sensing Pathway: Gene Identification via Genome-wide siRNA Screen;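 also: robust z of the log signal after scaling to non-targeting control siRNA wells of the plate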
Conditions: RAW264.7 macrophages, IL-1a HTRF, actives lie on both sides, screened at 100 nM (by protocol), cells primed 5 h with Pam3CSK4 first
Summary of the method: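 RAW264.7; siRNA 100 nM final, RNAiMAX, 48h 37 degrees C; Pam3CSK4 5 h; LipidA + TransIT-TKO 24 h; IL-1a HTRF; CellTiter-Glo viability; robust z vs negative-control median.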

Row | Sequence | z-score
1 | GGCGCAUUACCAGAGCUUCTT against Tnpo2 | -0.425 (inactive)
2 | GUGUUUCCUUGUUAAGAUUTT against Bloc1s4 | -0.841 (inactive)
3 | GCCUCUCUGGUGAACUUAGTT against Ccar1 | 0.0406 (inactive)
4 | GGAUCAUGGGCGAAUGAUGTT against Rae1 | -1.41 (inactive)
5 | CCAGUCAACAAGAAUCAGATT against Rptn | -0.105 (inactive)
6 | GCUAUACAAAGGCUACUCUTT against Hectd3 | 0.379 (inactive)
7 | GGCAAAAGCGAAGAAUUUATT against E2f5 | 2.69 (active)
8 | CCCAGGCACUUGUUUACAGTT against Stim2 | -0.454 (inactive)
9 | GGACAAUUACAUCCAGCCUTT against 2610528J11Rik | -2.11 (active)
10 | GGCAAAUUUUUGGAGAUGUTT against Hspa4 | 0.931 (inactive)
11 | GGUAGGUCGUCGAGAAUACTT against Prss44 | 0.17 (inactive)
12 | CCACCAUUCGGCUCUUUUGTT against Nupl2 | -0.822 (inactive)
13 | GGCCCAGGAUAUUUUAGUUTT against Atg9b | -0.553 (inactive)
14 | ACCUUUGUCCUUUUGUUGUTT against Defb15 | 2.01 (active)
15 | GGGACUCAGAAUCCACACUTT against Olfr1046 | 1.91 (inactive)
16 | GCGGGAGCUUAGCUUUUAUTT against G6pc3 | 3.33 (active)
17 | GGAACAGCUAAAGUUGGGATT against Kcnj9 | 0.5 (inactive)
18 | GCCGCUAUCGUCUUUAUCATT against Ptk7 | 0.00632 (inactive)
19 | GGUCCUAGGCCUACUCAUCTT against Cd46 | -0.318 (inactive)
20 | GGUCUCUGUCUCCAAGAAATT against Fam53c | -1.69 (inactive)
21 | GCCUUCUGAGAUAGUAGAUTT against Zcchc17 | 0.756 (inactive)
22 | GCCUACGUGAAAUCUCACATT against Mycl | 0.147 (inactive)

Row | Sequence | z-score
23 | GCAUAUGAUGGUCCUUACCTT against Cox6b1 | 0.019 (inactive)
24 | CCUGACGAUUGAGUAUCAUTT against Tubgcp4 | -0.267 (inactive)
25 | GGAAAUCACAUUGUCCUGCTT against 3010003L21Rik | 1.13 (inactive)
26 | GGGUCUAGAGUGCAUCUUCTT against Krt78 | 0.418 (inactive)
27 | GGGCUGAAGUGAAACCAGATT against D930048N14Rik | 0.415 (inactive)
28 | GCACUGGACUUAGGAUGGUTT against Ankrd22 | 2.2 (active)
29 | GCUGAAAGGAAUGUGCUCATT against Hspa8 | -1.57 (inactive)
30 | GGAAGAAUGUGGGUAAAGATT against Gimap9 | -2.01 (active)
31 | GUCUUGCGUGACAACAUCCTT against H4c14 | 0.718 (inactive)
32 | GUCUGGAUAUUUGACACUATT against Tmem60 | -0.637 (inactive)
33 | GCACCUUUGAAUGUGAAGUTT against Ccl2 | -0.408 (inactive)
34 | GGUUAUUUUGGCUAUAAGATT against Traf3 | -4 (active)
35 | GGAUUUCUCUGCCUGUACUTT against Gdpgp1 | 0.37 (inactive)
36 | GGAAAAGUACACAAAGACCTT against Nkx2-1 | 2.16 (active)
37 | GGCCUUUUCUCAUCUCUGGTT against Igfals | -1.57 (inactive)
38 | GGGUCUUUAAACUGAAAGATT against Sh3pxd2a | 0.0777 (inactive)
39 | GGACUUGGGUCAUUGUGAGTT against Grpel1 | -0.93 (inactive)
40 | GGGACACCUUCCGUAACUATT against Gcdh | -0.832 (inactive)
41 | CCAUGACUACAACACAUACTT against Ndufv3 | -3.07 (active)
42 | CGGAAAAUUUGUUCCUGACTT against Rbm12b2 | 1.44 (inactive)
43 | CUACCUACUCCAUGUGGUGTT against Gpihbp1 | -0.55 (inactive)
44 | CCAAUCCUGAAUAAUGAGATT against Spag17 | 0.0419 (inactive)

Row | Sequence | z-score
45 | GGAAUUUCAGGAGAUACUGTT against C1qtnf12 | -1.04 (inactive)
46 | GCCUUCCACUACCUUACGUTT against Kcnk3 | 0.067 (inactive)
47 | GGAAUUCCUUCGUUUCCUUTT against Usp2 | 1.64 (inactive)
48 | GGAUUGGCAACCUCCAUUUTT against Kdm5a | -0.312 (inactive)
49 | GGAAGUGGCUUUUUAUCAGTT against Arhgap6 | 2.05 (active)
50 | GCGUGAUCAUUGAUGUGGATT against Slc5a7 | 0.364 (inactive)
51 | GCAACUUACUUGAUCUGAATT against Ap2b1 | -0.292 (inactive)
52 | GGCUUCAUUUACUGUAACGTT against Flrt3 | -0.12 (inactive)
53 | GGACAUCAGUUGUCCUAGCTT against Ano6 | -0.285 (inactive)
54 | GCUGAACCAAACCCAAAUGTT against Snph | 0.00664 (inactive)
55 | GGAUUCAAGGAAGGCCUUCTT against Myl7 | -0.146 (inactive)
56 | GCUGUGUCACUACUUCGAUTT against Rpp40 | 1.32 (inactive)
57 | GCUGGCCAAACUUGACAGUTT against Wwc1 | 2.05 (active)
58 | GGAUACGAGACAAUGAGAATT against Kctd2 | -0.404 (inactive)
59 | GGAGCUCCUACCAAGACUUTT against Klhl38 | 1.07 (inactive)
60 | GGCAUCUGACGAUAAUGAUTT against Lman2l | -0.337 (inactive)
61 | GCAGAUGACUAUCGGAAGUTT against Usp53 | 2.19 (active)
62 | GGUUUUCCUAAAGUCAACATT against Bfar | -2.24 (active)
63 | AAGGUGCAGAGUUACACGUTT against H2-T10 | 1.17 (inactive)
64 | GGAUCAUCAACCAUCUAAUTT against Srsf7 | -1.11 (inactive)
65 | GGAAAACAAGAGAAGGCGCTT against Pom121 | 0.361 (inactive)
66 | GCCAAGGUGGAAUUUUUGGTT against Gpx8 | 0.139 (inactive)

Row | Sequence | z-score
67 | GGGAAAUGCUUCUAAAAAUTT against Pcdhb11 | 0.377 (inactive)
68 | CCAUUCCAUGUCGAUGUCUTT against Prm2 | -2.08 (active)
69 | AAUUCUGGACGAGGAGCAUTT against Abcc5 | 3.22 (active)
70 | GGGACACUUUCACUUGUUCTT against Rmnd5a | 0.159 (inactive)
71 | GCCUGUUGCUAUGAAUGGUTT against Zfp597 | -0.353 (inactive)
72 | GGAUGCCAGAAGAAUAUUCTT against Pnlip | 2.43 (active)
73 | GCUUAGACGACUAGACCUGTT against Slit2 | -0.186 (inactive)
74 | GGAAACAAAAGGAUUUCUGTT against Fbxl13 | 1.24 (inactive)
75 | GGCUGUGAAAAAACUAGAATT against Serpina1e | -0.359 (inactive)
76 | GGGCUGUAUUUCUUUACCCTT against Mrgprb2 | 0.508 (inactive)
77 | GCUGGUUACUCCCAAGACGTT against Dlgap2 | 2.18 (active)
78 | GGUUAUUAUGACCAAGAAATT against Sf3b1 | -2.71 (active)
79 | GGGAUGUGUACCGUUACAUTT against 1700010I14Rik | 0.155 (inactive)
80 | CCUAUGUAUCUCAUCGCUGTT against Sox11 | 0.819 (inactive)
81 | GCACAGUAACCUAAAAUACTT against Tanc2 | -1.48 (inactive)
82 | GGCCUCCAAAUGAACAGCATT against Trmt61a | -0.365 (inactive)
83 | CCCACUAAGGAGAUCAGUUTT against Lasp1 | 1.32 (inactive)
84 | GGUUCUUGUUUUUACCCGCTT against Fam187b | 1.19 (inactive)
85 | GCCAUUCUAAGCUGCCAAATT against Mcat | -0.000938 (inactive)
86 | CGAUUAUCGGCCCAGCAAATT against Bmp1 | 1.01 (inactive)
87 | GGACAUUGAGGAUUAUGUCTT against Med24 | 0.332 (inactive)
88 | GCAGUCAUGGGUUCUUAAGTT against Gng3 | 0.109 (inactive)

Row | Sequence | z-score
89 | GGCAGAAUAUGAGUUUGAUTT against Camk1d | -0.161 (inactive)
90 | GGGCUAUGUACCCUAUAAUTT against Eps8l1 | -1.37 (inactive)
91 | GGUUCAAGGGCCAGAUCCUTT against Rpl32 | 0.887 (inactive)
92 | GGAGUAUUACGUCUGAUAUTT against Nrxn1 | 2.39 (active)
93 | CCUGAUACCCAAAGACUCATT against Dnaic1 | -1.38 (inactive)
94 | CUUUGUCAGCCAUGUAUCCTT against Tas2r104 | 0.468 (inactive)
95 | GGUGGUGAUUCACCUCCAATT against Tnfrsf12a | -2.23 (active)
96 | GCACCAUUAAGGUUGCCAATT against Nudt11 | -1.16 (inactive)
97 | GCAGGUACUGCGCUAUUAUTT against Atp13a2 | -0.766 (inactive)
98 | GGAUUAGUGCAGGAAUCAATT against Rel | 0.922 (inactive)
99 | GGCUUUAAUGUGUCAGUACTT against Slc25a5 | -0.228 (inactive)
100 | GGGCCAAUGAUGGACUUCCTT against Syp | 0.33 (inactive)
101 | GGUUUCUGCCCAGAGUCUATT against 2010106E10Rik | -2.78 (active)
102 | GGAAACCUACUGUUGCACUTT against Wdr59 | -0.627 (inactive)
103 | CCUAAGUACUGUAAGAAUATT against Mycn | 0.506 (inactive)
104 | GGAAGAUGACAGUGCUGUATT against Utp25 | -0.868 (inactive)
105 | GGAGAAGAAUUCUUACAGGTT against Fbxo16 | 0.468 (inactive)
106 | CCUUGGAGAGAGAAGACAUTT against Rpp38 | 0.292 (inactive)
107 | GCCGGCAGUAAAGAUUCAUTT against Cog2 | 0.938 (inactive)
108 | GGCAUCCAGACAAGUGAUGTT against Zer1 | 0.699 (inactive)
